Drawing on ChEMBL document CHEMBL1961873, “Compounds: GSK PKIS; Assays: Nanosyn kinase panel” (2012), this text covers inhibition for six compounds.

Molecules are shown by their SMILES.

The target in assay [1] is Mast/stem cell growth factor receptor Kit (Homo sapiens) (UniProt P10721). The note with it: at 1 µM.
The test system of assay [2] is Mast/stem cell growth factor receptor Kit (Homo sapiens), P10721 [D816V]. The note with it: at 0.1 µM.
Assay [3] shares this test system. The note with it: at 1 µM.
Assay [4] has as its system Mast/stem cell growth factor receptor Kit (Homo sapiens), P10721 [T670I]. The note with it: at 0.1 µM.
Assay [5] has the same test system. The note with it: at 1 µM.
For assay [6], the system named is Mast/stem cell growth factor receptor Kit (Homo sapiens), P10721 [V560G]. The note with it: at 0.1 µM.
Chain of Mast/stem cell growth factor receptor Kit (Homo sapiens), P10721 [V560G] (P10721 whole entry V560G): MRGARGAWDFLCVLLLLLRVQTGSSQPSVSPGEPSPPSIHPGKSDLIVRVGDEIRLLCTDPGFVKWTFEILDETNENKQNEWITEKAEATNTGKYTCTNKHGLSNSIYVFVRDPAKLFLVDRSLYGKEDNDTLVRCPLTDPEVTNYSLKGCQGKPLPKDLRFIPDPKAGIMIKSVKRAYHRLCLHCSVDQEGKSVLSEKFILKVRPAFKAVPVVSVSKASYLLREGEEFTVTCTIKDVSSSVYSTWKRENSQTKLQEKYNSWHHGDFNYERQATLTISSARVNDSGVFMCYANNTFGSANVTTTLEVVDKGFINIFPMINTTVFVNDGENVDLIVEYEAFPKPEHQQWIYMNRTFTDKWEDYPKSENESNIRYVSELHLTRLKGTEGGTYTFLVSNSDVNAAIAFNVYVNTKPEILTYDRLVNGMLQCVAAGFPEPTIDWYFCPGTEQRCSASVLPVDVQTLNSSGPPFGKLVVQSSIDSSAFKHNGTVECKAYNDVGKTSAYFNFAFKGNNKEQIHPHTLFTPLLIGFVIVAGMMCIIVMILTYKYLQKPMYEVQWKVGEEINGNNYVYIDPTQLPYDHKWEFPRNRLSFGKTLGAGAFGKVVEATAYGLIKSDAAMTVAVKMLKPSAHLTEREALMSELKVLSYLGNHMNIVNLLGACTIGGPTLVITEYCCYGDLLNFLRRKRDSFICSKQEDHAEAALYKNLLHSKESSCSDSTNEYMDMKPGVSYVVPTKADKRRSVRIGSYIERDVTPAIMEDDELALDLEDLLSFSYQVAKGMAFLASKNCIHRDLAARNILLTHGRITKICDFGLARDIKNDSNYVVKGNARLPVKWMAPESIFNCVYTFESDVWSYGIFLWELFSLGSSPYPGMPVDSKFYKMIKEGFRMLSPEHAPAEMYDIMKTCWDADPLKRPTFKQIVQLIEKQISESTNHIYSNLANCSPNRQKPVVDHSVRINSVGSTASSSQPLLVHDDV
For assay [7] the test system is unchanged. The note with it: at 1 µM.
The target in assay [8] is Tyrosine-protein kinase Lck (Homo sapiens) (UniProt P06239). The note with it: at 0.1 µM.
Chain of Tyrosine-protein kinase Lck (Homo sapiens) (P06239 2-509 limits assumed): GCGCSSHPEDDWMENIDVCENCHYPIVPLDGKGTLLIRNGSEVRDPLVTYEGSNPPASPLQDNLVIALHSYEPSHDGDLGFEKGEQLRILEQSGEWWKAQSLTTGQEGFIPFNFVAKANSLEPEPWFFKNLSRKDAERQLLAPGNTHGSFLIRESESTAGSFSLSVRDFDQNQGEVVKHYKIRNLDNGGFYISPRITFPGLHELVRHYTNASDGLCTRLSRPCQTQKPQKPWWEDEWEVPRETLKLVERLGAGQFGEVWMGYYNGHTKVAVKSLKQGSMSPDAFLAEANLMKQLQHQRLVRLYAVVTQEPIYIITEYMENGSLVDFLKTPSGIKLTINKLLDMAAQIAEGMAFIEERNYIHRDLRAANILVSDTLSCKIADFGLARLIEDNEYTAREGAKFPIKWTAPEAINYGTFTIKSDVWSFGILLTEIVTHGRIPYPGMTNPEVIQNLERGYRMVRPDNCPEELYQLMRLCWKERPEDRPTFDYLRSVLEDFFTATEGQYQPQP
For assay [9] the target is unchanged. The note with it: at 1 µM.
Assay [10] addresses Leukocyte tyrosine kinase receptor (Homo sapiens) (UniProt P29376). The note with it: at 0.1 µM.
Assay [11] has the same target. The note with it: at 1 µM.
The target of assay [12] is Tyrosine-protein kinase Lyn (Homo sapiens) (UniProt P07948). The note with it: at 0.1 µM.
Chain of Tyrosine-protein kinase Lyn (Homo sapiens) (P07948 2-512 limits assumed): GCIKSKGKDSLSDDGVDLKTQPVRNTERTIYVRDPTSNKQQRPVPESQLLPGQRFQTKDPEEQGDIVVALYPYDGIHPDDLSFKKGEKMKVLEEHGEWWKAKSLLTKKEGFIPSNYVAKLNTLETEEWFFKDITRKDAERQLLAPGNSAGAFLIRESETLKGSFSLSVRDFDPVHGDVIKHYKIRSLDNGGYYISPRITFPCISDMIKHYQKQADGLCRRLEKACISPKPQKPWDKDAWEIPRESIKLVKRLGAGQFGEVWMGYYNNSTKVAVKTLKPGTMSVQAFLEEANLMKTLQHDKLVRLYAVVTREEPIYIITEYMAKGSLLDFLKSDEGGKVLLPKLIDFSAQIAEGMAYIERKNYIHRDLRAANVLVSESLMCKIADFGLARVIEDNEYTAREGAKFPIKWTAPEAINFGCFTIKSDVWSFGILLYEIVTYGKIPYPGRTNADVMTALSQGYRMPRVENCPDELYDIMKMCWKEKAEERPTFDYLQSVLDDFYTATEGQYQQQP
Assay [13] shares this target. The note with it: at 1 µM.
Assay [14] shares this target. The note with it: at 0.1 µM. The source holds these as a separate data set.
The target is the same in assay [15]. The note with it: at 1 µM. The source holds these as a separate data set.
The target of assay [16] is T1, Tyrosine-protein kinase Mer (Homo sapiens) (UniProt Q12866).
T1 sequence (whole entry): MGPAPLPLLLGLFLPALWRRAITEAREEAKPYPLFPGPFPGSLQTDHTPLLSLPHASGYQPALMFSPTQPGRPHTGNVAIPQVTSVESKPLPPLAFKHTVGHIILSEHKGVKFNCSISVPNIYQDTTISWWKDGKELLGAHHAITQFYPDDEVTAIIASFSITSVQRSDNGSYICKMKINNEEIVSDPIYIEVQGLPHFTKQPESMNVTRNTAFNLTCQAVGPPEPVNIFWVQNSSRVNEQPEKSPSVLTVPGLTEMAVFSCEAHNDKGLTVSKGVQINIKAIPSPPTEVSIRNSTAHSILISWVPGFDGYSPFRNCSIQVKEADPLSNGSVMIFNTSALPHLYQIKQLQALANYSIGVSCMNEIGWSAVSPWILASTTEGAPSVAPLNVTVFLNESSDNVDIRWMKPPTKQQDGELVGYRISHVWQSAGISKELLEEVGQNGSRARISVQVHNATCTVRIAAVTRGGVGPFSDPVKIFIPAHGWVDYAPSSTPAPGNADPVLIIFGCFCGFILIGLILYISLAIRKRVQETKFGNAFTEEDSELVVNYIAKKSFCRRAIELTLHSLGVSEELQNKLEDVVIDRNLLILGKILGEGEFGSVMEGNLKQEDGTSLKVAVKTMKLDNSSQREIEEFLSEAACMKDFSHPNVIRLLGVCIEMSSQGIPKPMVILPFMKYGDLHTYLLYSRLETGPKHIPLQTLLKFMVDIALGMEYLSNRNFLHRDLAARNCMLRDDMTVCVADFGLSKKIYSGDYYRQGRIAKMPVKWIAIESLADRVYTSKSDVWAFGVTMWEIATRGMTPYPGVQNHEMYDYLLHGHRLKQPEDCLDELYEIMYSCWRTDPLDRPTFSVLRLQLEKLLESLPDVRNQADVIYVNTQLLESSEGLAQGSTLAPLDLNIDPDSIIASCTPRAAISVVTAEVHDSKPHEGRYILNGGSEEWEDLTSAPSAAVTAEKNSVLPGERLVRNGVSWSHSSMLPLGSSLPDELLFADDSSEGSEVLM
The note with it: at 0.1 µM.

Assay [17] addresses T1, Tyrosine-protein kinase Mer (Homo sapiens). The note with it: at 1 µM.
For assay [18], the target named is Hepatocyte growth factor receptor (Homo sapiens) (UniProt P08581). The note with it: at 0.1 µM.
Chain of Hepatocyte growth factor receptor (Homo sapiens) (P08581 whole entry): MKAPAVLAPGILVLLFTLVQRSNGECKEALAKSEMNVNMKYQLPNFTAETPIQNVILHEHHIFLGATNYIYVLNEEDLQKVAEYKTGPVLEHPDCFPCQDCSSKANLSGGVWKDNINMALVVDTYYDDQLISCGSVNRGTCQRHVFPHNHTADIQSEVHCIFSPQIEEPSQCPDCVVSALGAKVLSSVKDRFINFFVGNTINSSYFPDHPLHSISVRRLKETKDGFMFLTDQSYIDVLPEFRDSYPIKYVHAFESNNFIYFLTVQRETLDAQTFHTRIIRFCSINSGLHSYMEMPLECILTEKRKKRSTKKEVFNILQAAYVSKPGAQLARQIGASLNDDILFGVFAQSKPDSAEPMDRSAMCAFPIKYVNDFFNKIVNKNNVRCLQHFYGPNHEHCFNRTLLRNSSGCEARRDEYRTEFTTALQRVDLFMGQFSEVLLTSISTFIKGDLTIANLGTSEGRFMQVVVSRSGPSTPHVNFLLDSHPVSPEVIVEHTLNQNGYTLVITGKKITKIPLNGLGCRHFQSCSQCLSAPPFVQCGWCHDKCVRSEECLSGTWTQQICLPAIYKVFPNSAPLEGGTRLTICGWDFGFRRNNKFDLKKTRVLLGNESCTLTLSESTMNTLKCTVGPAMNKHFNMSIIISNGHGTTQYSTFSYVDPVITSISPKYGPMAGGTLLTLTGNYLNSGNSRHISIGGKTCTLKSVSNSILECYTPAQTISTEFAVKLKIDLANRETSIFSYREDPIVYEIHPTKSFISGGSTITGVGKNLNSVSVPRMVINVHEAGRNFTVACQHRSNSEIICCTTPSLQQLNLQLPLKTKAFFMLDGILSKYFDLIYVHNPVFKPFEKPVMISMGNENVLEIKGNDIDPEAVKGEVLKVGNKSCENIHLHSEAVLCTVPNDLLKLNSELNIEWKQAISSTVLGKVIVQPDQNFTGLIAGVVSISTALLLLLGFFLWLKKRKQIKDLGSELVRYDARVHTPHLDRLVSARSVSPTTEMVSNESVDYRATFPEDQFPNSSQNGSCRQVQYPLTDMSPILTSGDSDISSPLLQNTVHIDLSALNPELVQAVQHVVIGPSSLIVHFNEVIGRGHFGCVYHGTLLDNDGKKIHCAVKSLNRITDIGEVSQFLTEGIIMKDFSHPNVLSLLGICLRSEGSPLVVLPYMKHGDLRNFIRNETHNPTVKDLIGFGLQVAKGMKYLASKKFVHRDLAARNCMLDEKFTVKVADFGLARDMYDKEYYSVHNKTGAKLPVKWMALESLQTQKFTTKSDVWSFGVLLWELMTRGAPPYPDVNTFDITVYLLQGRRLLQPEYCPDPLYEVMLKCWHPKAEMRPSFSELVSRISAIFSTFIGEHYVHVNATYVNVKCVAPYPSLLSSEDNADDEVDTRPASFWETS
The target is the same in assay [19]. The note with it: at 1 µM.
In assay [20] the target is T2, Muscle, skeletal receptor tyrosine-protein kinase (Homo sapiens) (UniProt O15146).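 Also: values are mean inhibition of MuSK from the GSK PKIS kinase screening panel.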
T2 sequence (whole entry): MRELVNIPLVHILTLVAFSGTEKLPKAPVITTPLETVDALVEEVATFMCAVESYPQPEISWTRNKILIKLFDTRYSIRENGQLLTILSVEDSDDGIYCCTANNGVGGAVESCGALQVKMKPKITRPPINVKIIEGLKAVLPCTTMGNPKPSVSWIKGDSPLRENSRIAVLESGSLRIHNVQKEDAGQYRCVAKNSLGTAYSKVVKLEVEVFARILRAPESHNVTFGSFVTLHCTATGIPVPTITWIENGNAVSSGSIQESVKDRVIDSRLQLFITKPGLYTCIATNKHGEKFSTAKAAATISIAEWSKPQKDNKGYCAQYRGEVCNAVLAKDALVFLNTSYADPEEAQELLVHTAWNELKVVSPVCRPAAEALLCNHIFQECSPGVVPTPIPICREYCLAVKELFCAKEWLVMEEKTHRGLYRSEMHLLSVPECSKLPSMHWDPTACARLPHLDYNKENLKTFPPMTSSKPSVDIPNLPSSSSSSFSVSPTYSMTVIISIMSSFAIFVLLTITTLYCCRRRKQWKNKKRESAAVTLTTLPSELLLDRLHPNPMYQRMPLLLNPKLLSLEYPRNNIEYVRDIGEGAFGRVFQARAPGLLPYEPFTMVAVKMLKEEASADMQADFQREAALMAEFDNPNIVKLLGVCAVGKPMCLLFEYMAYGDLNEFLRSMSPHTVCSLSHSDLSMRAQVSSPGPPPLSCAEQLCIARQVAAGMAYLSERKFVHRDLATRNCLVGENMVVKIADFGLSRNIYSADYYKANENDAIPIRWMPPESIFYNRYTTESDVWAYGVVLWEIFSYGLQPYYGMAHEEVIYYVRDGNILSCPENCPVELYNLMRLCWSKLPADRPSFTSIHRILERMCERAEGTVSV
The note with it: at 0.1 µM.

Chain of Mast/stem cell growth factor receptor Kit (Homo sapiens), P10721 [T670I] (P10721 whole entry T670I): as the sequence (P10721 whole entry V560G) above, with G560V, T670I counted along it
Chain of Mast/stem cell growth factor receptor Kit (Homo sapiens) (P10721 whole entry): as the sequence (P10721 whole entry V560G) above, with G560V counted along it
Chain of Leukocyte tyrosine kinase receptor (Homo sapiens) (P29376 whole entry): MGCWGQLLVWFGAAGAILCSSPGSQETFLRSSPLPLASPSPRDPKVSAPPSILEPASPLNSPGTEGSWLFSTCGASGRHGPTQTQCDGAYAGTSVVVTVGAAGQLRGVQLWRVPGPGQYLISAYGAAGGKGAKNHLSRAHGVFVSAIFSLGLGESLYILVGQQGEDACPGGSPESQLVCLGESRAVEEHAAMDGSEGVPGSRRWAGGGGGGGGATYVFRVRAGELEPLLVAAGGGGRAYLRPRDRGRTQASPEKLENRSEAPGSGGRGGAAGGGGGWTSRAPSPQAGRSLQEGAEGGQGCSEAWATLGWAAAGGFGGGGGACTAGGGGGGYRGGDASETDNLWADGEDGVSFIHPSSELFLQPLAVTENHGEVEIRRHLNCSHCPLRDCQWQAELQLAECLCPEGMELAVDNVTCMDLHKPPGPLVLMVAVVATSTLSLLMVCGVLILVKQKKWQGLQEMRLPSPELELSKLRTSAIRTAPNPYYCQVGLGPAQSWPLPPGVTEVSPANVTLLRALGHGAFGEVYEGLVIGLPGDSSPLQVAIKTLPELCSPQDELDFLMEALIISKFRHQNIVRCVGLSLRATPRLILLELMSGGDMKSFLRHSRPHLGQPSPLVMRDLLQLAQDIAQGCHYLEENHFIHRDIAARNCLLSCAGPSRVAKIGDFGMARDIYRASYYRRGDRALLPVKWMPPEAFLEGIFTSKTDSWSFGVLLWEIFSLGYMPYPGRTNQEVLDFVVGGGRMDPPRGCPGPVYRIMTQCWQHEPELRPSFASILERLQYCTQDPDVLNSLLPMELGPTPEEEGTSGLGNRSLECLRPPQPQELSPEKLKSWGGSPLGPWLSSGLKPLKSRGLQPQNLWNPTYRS
Chain of Mast/stem cell growth factor receptor Kit (Homo sapiens), P10721 [D816V] (P10721 whole entry D816V): as the sequence (P10721 whole entry V560G) above, with G560V, D816V counted along it

As to `N#Cc1ccc(Oc2nccc(-c3c(-c4ccc(F)cc4)ncn3C3CCNCC3)n2)cc1`, the inhibition was 6.19% in assay [1]; 2.91% in assay [2]; 2.36% in assay [3]; 3.26% in [4]; 4.72% in [5]; -0.39% in [6]. Also, the inhibition in assay [7] was -1.19%; in assay [8] it was 3.86%; in assay [9], 6.11%; in assay [10], 4.74%; in assay [11], 5.69%; in [12] it was 5.36%. Moreover, the inhibition in assay [13] came to 7.26%; in [14], 3.37%; in [15] it was 4.34%; in assay [16] it was 2.29%; in assay [17], 2.26%; in [18], 3.69%. Also, the figures for the inhibition in assay [19] and in [20] were 6.49% and 1.86%, respectively.

For the compound `CS(=O)(=O)CCNCc1ccc(-c2ccc3ncnc(Nc4ccc(OCc5ccccc5)c(Br)c4)c3c2)o1`, the inhibition in assay [1] was 3.91%; in assay [2], 4.87%; in assay [3], 2.18%; in [4] it was 2.66%; in assay [5], 1.79%; in assay [6], -3.28%. The inhibition in [7] is -1.19%; in assay [8], 0.4%; in assay [9] it was 4.79%; in assay [10] it was 2.96%; in [11], 4.86%; in assay [12], 4.6%. Further, the inhibition amounted to 7.84% in assay [13]; 2.75% in [14]; 5.83% in assay [15]; 2.91% in assay [16]; 13.9% in assay [17]; 1.81% in [18]. In addition, the inhibition in assay [19] stood at 6.53%; in assay [20], 1.27%.

As to `CCc1nccc2c1nc(-c1nonc1N)n2CC`, the inhibition in assay [1] was 0.89%; in assay [2], 0.61%; in assay [3], -2.34%; in assay [4], -0.13%; in assay [5], -2.18%; in assay [6], 3.98%. For the same compound, the inhibition in assay [7] turned out to be 0.88%; in assay [8] it was 0.67%; in [9], 6.3%; in assay [10] it was 6.17%; in [11] it was 6.1%; in assay [12], 3.82%. The inhibition is 6.26% in assay [13]; 1.19% in assay [14]; 2.71% in [15]; -0.98% in [16]; 0.92% in assay [17]; 2.04% in assay [18]. Further, the inhibition in [19] was determined as 2.39%; in assay [20], 1.31%.

Regarding `C#Cc1cccc(Nc2ncnc3ccc(OCCCCNCCS(C)(=O)=O)cc23)c1`, the inhibition is 7.12% in [1]; 5.01% in assay [2]; 8.8% in assay [3]; 1.97% in assay [4]; 9.5% in assay [5]; -0.82% in [6]. In addition, the inhibition in assay [7] worked out at 4.36%; in [8], 0.24%; in [9], 13.5%; in [10] it was 5.05%; in assay [11], 28.5%; in assay [12], 7.93%. Further, the inhibition in assay [13] came out at 26.9%; in [14], 5.05%; in [15], 21.8%; in [16], 2%; in [17], 5.14%; in assay [18], 3.29%. In addition, the inhibition in [19] is 8.4%; in [20] it was 1.86%.

On to `CNC(=O)c1cncc(/C=C/c2c(C)cccc2C)c1`, for which the inhibition in assay [1] is 51.7%; in assay [2], 1.76%; in assay [3] it was 0.69%; in assay [4], -0.72%; in assay [5], -0.77%; in [6] it was 3.1%. In addition, the inhibition in assay [7] was 17.2%; in [8], 3.11%; in assay [9], 30%; in [10], -1.27%; in assay [11], -0.39%; in assay [12], 22.1%. Besides, the inhibition in assay [13] is 72.4%; in assay [14], 17.6%; in [15], 67.8%; in assay [16] it was -0.47%; in assay [17], 3.56%; in [18], -0.92%. In addition, the inhibition came out at 1.41% in assay [19] and 3.8% in assay [20].

On to `O=C(Nc1ccc(Oc2ccc3[nH]c(NC(=O)c4ccccc4)nc3c2)cc1)Nc1cc(C(F)(F)F)ccc1F`, for which the inhibition in assay [1] is 85.1%; in assay [2], 1.52%; in assay [3], 4.26%; in assay [4], 5.51%; in assay [5], 52.1%; in assay [6] it was 10.4%. Also, the inhibition came to 67% in assay [7]; 2.25% in [8]; 14.4% in [9]; 1.84% in [10]; 3.76% in [11]; 5.73% in [12]. For the same compound, the inhibition in [13] stood at 27.5%; in assay [14] it was 3.48%; in [15], 23.4%; in assay [16], 1.3%; in [17], 3.74%; in assay [18] it was 4.39%. For the same compound, the inhibition in assay [19] is 19.2%; in [20], 13.9%.
